# Reference: PubChem BioAssay (NCATS)
# Results filed as inconclusive are left out. A call without a number means that no potency is given here. Active and inactive are the calls of the source. Unless noted, the call rests on the fitted dose curve; in most records, active means well fitted curve in the direction sought with a large enough effect in the repeat runs; inconclusive means weak or mixed curves; inactive means no such curve, though single readings can be large; an effect the other way counts as inactive or inconclusive.
# Test system: not listed separately
# Experiment: Primary qHTS for small molecule stabilizers of the endoplasmic reticulum resident proteome: Secreted ER Calcium Modulated Protein (SERCaMP) assay (AID 1508630; active means well fitted curve in the direction sought with a large enough effect; an effect the other way counts as inactive or inconclusive)
# Details: SH-SY5Y GLuc-SERCaMP (Gaussia luciferase released on ER calcium loss) secretion, thapsigargin, luminescence; series mostly up to 38.4 µM
# In short: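 GLuc-SERCaMP-expressing SH-SY5Y cells, pretreated 16 h with compound, are challenged with thapsigargin to empty ER calcium stores; after 4 h, coelenterazine is added directly to the medium and luminescence is imaged.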
row,SMILES,outcome
1,O=S(=O)(c1ccccc1)N(CC(F)(F)F)c1ccc(C(O)(C(F)(F)F)C(F)(F)F)cc1,inactive
2,COc1ccc2[nH]c(=O)c3c(c2c1)OC(C)(C)C=C3,inactive
3,CCc1ccccc1OC[C@@H](O)CN[C@H]1CCCc2ccccc21,inactive
4,COc1cc(C[C@H]2C(=O)OC[C@@H]2Cc2ccc(OC)c(OC)c2)ccc1O,inactive

# Target: Cytochrome P450 2D6 (Homo sapiens) (UniProt P10635)
# Experiment: Cytochrome P450 family 2 subfamily D member 6 (CYP2D6) small molecule antagonists: luciferase biochemical (cell-free) qHTS assay (AID 1645840); further: nearly all actives have a fitted effect of over 55% in size; further: potency means the concentration at half of the fitted maximal effect
# Details: P450-Glo CYP2D6 enzyme, luciferin luminescence, 1 h; series mostly up to 57.4 µM
# In short: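 P450-Glo luminescent screen: recombinant CYP2D6 enzyme–proluciferin substrate mix preincubated with compound 10 min at room temperature, then NADPH regeneration added for 1 h at room temperature. Detection reagent added for 20 min; luciferin light read as relative luminescence units.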
# Cytochrome P450 2D6 (Homo sapiens), sequence (P10635 whole entry, looked up): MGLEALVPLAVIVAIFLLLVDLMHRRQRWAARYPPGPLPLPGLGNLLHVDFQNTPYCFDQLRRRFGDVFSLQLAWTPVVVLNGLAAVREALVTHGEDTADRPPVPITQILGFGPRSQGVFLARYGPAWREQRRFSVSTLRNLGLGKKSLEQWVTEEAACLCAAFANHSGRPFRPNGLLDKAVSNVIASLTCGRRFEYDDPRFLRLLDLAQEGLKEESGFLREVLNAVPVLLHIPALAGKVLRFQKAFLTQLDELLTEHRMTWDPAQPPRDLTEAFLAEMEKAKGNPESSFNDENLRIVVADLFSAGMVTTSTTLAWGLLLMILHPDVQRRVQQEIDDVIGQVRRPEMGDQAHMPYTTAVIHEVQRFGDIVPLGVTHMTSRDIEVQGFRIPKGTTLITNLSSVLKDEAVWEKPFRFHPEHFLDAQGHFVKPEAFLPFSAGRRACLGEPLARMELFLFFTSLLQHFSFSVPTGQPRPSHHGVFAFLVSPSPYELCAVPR
row,SMILES,Potency
1,Nc1cccc(CNC(=O)c2ccc(Oc3ccc(OCc4cccc(F)c4)cc3)nc2)c1,inactive
2,COc1c(C)cnc(Cn2cc(C#CCC(C)(C)O)c3c(Cl)nc(N)nc32)c1C,inactive
3,CC(C)S(=O)(=O)c1ccc2nccc(Nc3ccc4scnc4c3)c2c1,10.7 µM (active)
4,O=S(=O)(Cc1ccccc1)Nc1ccc(-c2ccc3c(cnn3-c3ccc(F)cc3)c2)c(C(F)(F)F)c1,inactive
5,COc1cc(-c2cn(C3CCc4c(F)cccc4N(CC(F)(F)F)C3=O)nn2)ccc1-n1cnc(C)c1 (centres undefined),26.8 µM (active)
6,Cc1cc(NC(=O)NCCN2CCC(O)(Cc3ccccc3)CC2)c2ccccc2n1,8.49 µM (active)
7,CC(C)c1ccc(NC(=O)c2cccs2)c(-c2nc3ccccc3[nH]c2=O)c1,13.5 µM (active)
8,NS(=O)(=O)Nc1ncnc(OCCOc2ncc(Br)cn2)c1-c1ccc(Br)cc1,inactive
9,CCc1ccccc1OC[C@@H](O)CN[C@H]1CCCc2ccccc21,0.477 µM (active)
10,Cc1cc(N2CCOCC2)ccc1Nc1nc(NC2CCCCC2)c2[nH]cnc2n1,inactive
